Measured values published in the supplement of paper PMC6555819.

Tests used:
Assay in all cases: PBM binding z-score (relative to random genomic background probes); higher = stronger binding; sequences stand for … in GC…GCGATTGACAGCGTAGAATGAAGG
[1] = tested on: RARb homodimer (NR concentration 270 nM)
Procedure, shortened: (§1)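 Antibodies against each partner of ligand-free nuclear receptor dimers (one per run) detected binding on custom Agilent 4×180K protein-binding microarrays after 1 h incubation. The double-stranded probes had 34-nt variable regions carrying direct-repeat seeds, single-nucleotide variants, half-site ablations and random human genomic background sequences. Binding z-scores, from regression-normalized fluorescence, use the random background probes as reference.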

[2] = tested on: RARg:RXRa (NR concentration 270 nM, RXRa partner concentration 90 nM)
Procedure, shortened: as §1

[3] = tested on: RARg homodimer (NR concentration 270 nM)
Procedure, shortened: as §1

[4] = tested on: RXRa DBDmut IVT, anti-RXR (DBD mutation: RXRa K156A/R161A, NR concentration 90 nM)
Procedure, shortened: as §1

[5] = tested on: RXRa homodimer (NR concentration 180 nM)
Procedure, shortened: as §1

[6] = tested on: THRa:RXRa (NR concentration 90 nM, RXRa partner concentration 90 nM)
Procedure, shortened: as §1

[7] = tested on: THRa homodimer (NR concentration 90 nM)
Procedure, shortened: as §1

[8] = tested on: VDR homodimer (NR concentration 270 nM)
Procedure, shortened: as §1

| Sequence | PBM binding z-score [1] | PBM binding z-score [2] | PBM binding z-score [3] | PBM binding z-score [4] | PBM binding z-score [5] | PBM binding z-score [6] | PBM binding z-score [7] | PBM binding z-score [8] |
| --- | --- | --- | --- | --- | --- | --- | --- | --- |
| CAAACTAGGTCACAGAGTTCAAAGTCCGTGCGTA | 4.74 | 6.06 | 6.71 | 4.25 | 5.69 | 4.03 | 1.96 | 9.52 |
| ATACCAAGGTGATCCTGAGGTCGTTGATACTAAC | 1.82 | 2.54 | 0.948 | 0.968 | 2.08 | 3.67 | 2.52 | 2.87 |
| TCTAGCAGGCCAGAGGGGCACTCAAGAGGTACGG | 0.611 | 0.104 | 0.165 | -0.0321 | 0.357 | -0.399 | -0.898 | -0.703 |
| ATCTCTAGGTAACCATGTTCAGTGAATGCCGAAC | 0.332 | 0.315 | 0.421 | 0.392 | 0.272 | 0.812 | 0.66 | 0.0942 |
| CCAGACAGGTGAAAGGTAACACAGTCTGGTACGC | 1.1 | 1.72 | 1.07 | -0.201 | 2.27 | 1.02 | -0.219 | -0.147 |
| AGATTGAGGTTATACGTAGATCAGGGAAGAAAGT | 0.842 | 1.71 | 0.96 | 1.28 | 2.2 | 2.24 | 0.943 | 0.908 |
| GCTCGGTGGACAAGGTCAGAGCTTTGTCCGTAGA | 2.7 | 2.44 | 2.14 | 0.246 | 1.96 | 2.48 | 1.14 | 0.24 |
